PubChem BioAssay
Several values for one entry are separate records, joined by “and”; a condition that tells them apart may be missing. Identical values can stand only once. Activity calls are given as the source filed them.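 Rule for the calls, unless noted: active = thallium flux through the channel raised or lowered by more than 3 SD from vehicle-only wells, actives on both sides; inactive = the rest.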

Experiments:
[1] = stimulators of nuclear beta-catenin in C2C12, primary screen, imaging, WNT3A-conditioned medium, mouse C2C12, NPC library (AID 1117326; in the data active = nuclear beta-catenin stimulation mostly above about 4.2%, no sharp cut-off; inactive = mostly below about 10%); details: stronger effect = higher value
[2] = stimulators of insulin release from INS-1E, primary screen, cell-based, 5 mM glucose, NPC library (AID 1117329;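 active = compound raises insulin release from rat beta cells at 5 mM glucose, no numeric limit stated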); details: rat INS-1E insulin secretion, at 10 µM, stronger effect = higher value
[3] = growth inhibition of GSK3B-pretreated HCT116 cells – cell-based, CellTiter-Glo, 0.2 to 20 µM (AID 1117336;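 active = compounds lowering colon cancer cell viability after pretreatment blocking the GSK3B kinase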); details: HCT116 viability after GSK3B inhibitor, at 20 µM, stronger effect = higher value
[4] = inhibition of endothelial tube formation, primary screen, imaging, VEGF stimulated, CD31 staining, tube area, NPC library (AID 1117340;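 active = compound that reduces growth-factor-driven endothelial tube area in a mixed cell culture, no cutoff stated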); details: VEGF-stimulated ADSC/ECFC co-culture, at 10 µM, stronger effect = higher value
[5] = glucagon-like peptide 1 release enhancers, primary assay, NCI-H716 cell line, NPC library (AID 1117341;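 active = compound raises GLP1 secretion from the human gut endocrine cells, with no numeric limit stated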); details: NCI-H716 cells, at 10 µM, stronger effect = higher value
[6] = HCT116 colon cancer cell growth inhibition, primary screen, CellTiter-Glo luminescence, NPC library (AID 1117342;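 active = compounds that lower survival of HCT116 colon cancer cells in the luminescence readout, no numeric limit stated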); details: at 20 µM (top of the series)
[7] = CellTiter-Glo luminescent readout of SW480 viability loss, NPC library primary (AID 1117343;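 active = compounds that lower viability of the colon cancer cells in the luminescence readout, with no numeric limit stated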); details: CellTiter-Glo luminescence; at 20 µM (top of the series)
[8] = decreased DLD-1 cellular survival, CellTiter-Glo luminescent readout, NPC compound collection, primary HTS (AID 1117346;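 active = compounds that lower survival of DLD-1 colon cancer cells in the luminescence readout, no cutoff given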); details: DLD-1 viability, CellTiter-Glo luminescence; at 20 µM (top of the series)
[9] = molecular target: 6-phosphogluconate dehydrogenase, decarboxylating (Homo sapiens) (UniProt P52209); experiment: 6PGD enzyme inhibitors, primary screen, biochemical, human, recombinant enzyme, NADPH absorbance (AID 1159550;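 active = at least 20% inhibition of 6-phosphogluconate dehydrogenase activity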); details: recombinant 6PGD, NADPH absorbance 341 nm; at 10 µM; stronger effect = higher value
6-phosphogluconate dehydrogenase, decarboxylating (Homo sapiens), sequence (P52209 whole entry, looked up): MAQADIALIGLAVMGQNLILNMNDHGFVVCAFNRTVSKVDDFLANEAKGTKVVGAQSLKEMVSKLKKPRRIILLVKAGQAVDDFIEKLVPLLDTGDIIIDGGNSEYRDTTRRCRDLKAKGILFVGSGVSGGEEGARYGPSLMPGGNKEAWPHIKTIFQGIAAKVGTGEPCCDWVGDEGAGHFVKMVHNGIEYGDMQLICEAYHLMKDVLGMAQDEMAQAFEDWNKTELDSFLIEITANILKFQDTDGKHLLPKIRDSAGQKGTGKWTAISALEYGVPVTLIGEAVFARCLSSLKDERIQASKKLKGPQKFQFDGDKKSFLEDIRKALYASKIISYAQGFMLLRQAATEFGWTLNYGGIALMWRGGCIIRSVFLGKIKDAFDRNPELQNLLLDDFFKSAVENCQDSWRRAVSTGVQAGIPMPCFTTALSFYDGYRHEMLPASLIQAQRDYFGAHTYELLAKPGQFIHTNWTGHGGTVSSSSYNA

[10] = differential killing of epithelial or mesenchymal cells, primary screen, imaging, PC-3E GFP, TEM4-18 mCherry, co-culture (AID 1345086;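 active = compounds killing one labelled cell type while sparing the other, by normalised counts and ratio limits, not self-fluorescent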;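 for all read-outs here: cells exposed to compound for 72 h before imaging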;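 for red/green cell ratio (normalised): normalised mesenchymal count divided by normalised epithelial count so high means epithelial killing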); details: imaging cell counts, at 1 µM; for red/green cell ratio (normalised): actives lie on both sides, counts scaled to control wells, 1 = unselective
[11] = sensitizers of A549 cells to miR-34 induction, primary screen, imaging, A549 dox-inducible miR-34, nuclei and caspase counts (AID 1347080;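 active = compounds whose cell count with miR-34 switched on is under 0.7 times the count with it off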); details: A549 miR-34 inducible, Hoechst nuclei count, 48 h
[12] = survival rescue of mitochondrial mutant cells in low glucose, primary screen, MELAS cybrids, Rieske KO mouse fibroblasts, CellTiter-Glo (AID 1508586;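 active = mean z-score across replicates of 1.96 or higher in either the MELAS or the Rieske mutant cell line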;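 note: z relative to plate mean and SD of compound and empty wells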)
[13] = system: F380Y; experiment: modulators of BK channel variants, profiling panel, selectivity assay, cell-based, U2OS BacMam, thallium flux, beta subunits (AID 1259406); details: at 30 µM;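 note: initial slope of Thallos dye fluorescence rise after thallium is added; log ratio against the mean of 0.3% DMSO vehicle wells on the same plate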
[14] = system: F380Y/beta1; experiment: as above; details: at 30 µM
[15] = system: F380Y/beta2Delta; experiment: as above; details: at 30 µM
[16] = system: F380Y/beta4; experiment: as above; details: at 30 µM
[17] = molecular target: Calcium-activated potassium channel subunit alpha-1 (Homo sapiens) + Leucine-rich repeat-containing protein 26 (Homo sapiens) (UniProt Q12791+Q2I0M4); experiment: as above; details: F380Y/Slo1WT/gamma1, at 30 µM
Calcium-activated potassium channel subunit alpha-1 (Homo sapiens) + Leucine-rich repeat-containing protein 26 (Homo sapiens), sequence (Q2I0M4 whole entry, looked up, one chain of several): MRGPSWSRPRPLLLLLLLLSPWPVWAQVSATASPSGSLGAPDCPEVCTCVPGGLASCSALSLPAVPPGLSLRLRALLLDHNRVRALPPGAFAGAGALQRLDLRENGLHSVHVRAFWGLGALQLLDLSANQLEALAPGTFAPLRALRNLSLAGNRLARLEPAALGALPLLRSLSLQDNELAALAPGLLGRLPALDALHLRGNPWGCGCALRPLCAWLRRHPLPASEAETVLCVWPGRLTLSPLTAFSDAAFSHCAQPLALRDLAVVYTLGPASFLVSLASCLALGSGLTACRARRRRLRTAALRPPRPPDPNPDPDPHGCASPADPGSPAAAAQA

[18] = system: R275C; experiment: as above; details: at 30 µM
[19] = system: R275C/beta1; experiment: as above; details: at 30 µM
[20] = measured here: epithelial PC-3E GFP cell survival
[21] = measured here: mesenchymal TEM4-18 mCherry cell survival
[22] = MELAS cybrid survival, CellTiter-Glo 48 h, stronger effect = higher value
[23] = Rieske KO mouse fibroblast survival, CellTiter-Glo 72 h

CS(=O)(=O)OCCCCOS(C)(=O)=O
1.16: normalised cell number [10, 20]
9740 and 7120 and 8790: cell count ([11]; measured here: total cells with miR-34 induction, stronger effect = lower value)
-0.743 and -0.155: z-score [12, 23]
0.6%: nuclear beta-catenin stimulation ([1]; stimulation, at 2 µM)
inactive: nuclear beta-catenin stimulation ([1]; at 10 µM) 1.2% | insulin secretion stimulation [2] 0.2% | viability decrease [3] 3.6% | tube area decrease [4] 32.5% | GLP1 secretion stimulation [5] -1.7% | inhibition of viability [6] -1.23% | viability decrease (inhibition) [7] 31.8% | viability decrease (inhibition) [8] -11% | inhibition [9] 1.77% | red/green cell ratio (normalised) [10] 1.02 | fold change ([11]; stronger effect = lower value, cell number ratio, induced over uninduced) 0.955 and 0.888 and 0.86 | z-score [12, 22] -0.182 and -0.283 | log fold change Tl+ flux [13] -0.0118 | log fold change Tl+ flux [14] 0.0504 | log fold change Tl+ flux [15] 0.00156 | log fold change Tl+ flux [16] 0.00072 | log fold change Tl+ flux [17] -0.0136 | log fold change Tl+ flux [18] 0.0198 | log fold change Tl+ flux [19] -0.0312
1.19: normalised cell number [10, 21]
10200 and 8020: cell count ([11]; measured here: total cells without miR-34 induction)
1.41 and 0.655 and 1.42: fold change ([11]; measured here: relative caspase fold change +Dox/-Dox)

CC12CC3CC(C)(C1)CC(N)(C3)C2
inactive: nuclear beta-catenin stimulation ([1]; at 10 µM) 2% | insulin secretion stimulation [2] 12% | viability decrease [3] -2.8% | tube area decrease [4] -6.5% | GLP1 secretion stimulation [5] 2.8% | inhibition of viability [6] -5.4% | viability decrease (inhibition) [7] 14.2% | viability decrease (inhibition) [8] 0.65% | inhibition [9] 7.37% | red/green cell ratio (normalised) [10] 0.87 | z-score [12, 22] -0.277 and -0.613 | log fold change Tl+ flux [13] 0.0112 | log fold change Tl+ flux [14] 0.0185 | log fold change Tl+ flux [15] 0.0288 | log fold change Tl+ flux [16] 0.00566 | log fold change Tl+ flux [17] -0.0203 | log fold change Tl+ flux [18] 0.00266 | log fold change Tl+ flux [19] -0.0595
1: normalised cell number [10, 21]
1.15: normalised cell number [10, 20]
1%: nuclear beta-catenin stimulation ([1]; stimulation, at 2 µM)
0.678 and -0.28: z-score [12, 23]

O=C(O)CCCc1ccccc1
1.11: normalised cell number [10, 21]
-0.148 and -0.948: z-score [12, 23]
1.12: normalised cell number [10, 20]
0.9%: nuclear beta-catenin stimulation ([1]; stimulation, at 2 µM)
inactive: nuclear beta-catenin stimulation ([1]; at 10 µM) 0.2% | insulin secretion stimulation [2] 1.8% | viability decrease [3] -6.2% | tube area decrease [4] -15% | GLP1 secretion stimulation [5] -1.1% | inhibition of viability [6] 0.1% | viability decrease (inhibition) [7] 12.5% | viability decrease (inhibition) [8] -3.9% | inhibition [9] -10% | red/green cell ratio (normalised) [10] 1 | z-score [12, 22] -0.2 and -0.108 | log fold change Tl+ flux [13] 0.0311 | log fold change Tl+ flux [14] 0.0211 | log fold change Tl+ flux [15] -0.00447 | log fold change Tl+ flux [16] 0.0283 | log fold change Tl+ flux [17] 0.00509 | log fold change Tl+ flux [18] -0.048 | log fold change Tl+ flux [19] 0.0568

NNCCc1ccccc1
0.91: normalised cell number [10, 21]
0.7%: nuclear beta-catenin stimulation ([1]; stimulation, at 2 µM)
-0.108: z-score [12, 23]
1.03: normalised cell number [10, 20]
inactive: nuclear beta-catenin stimulation ([1]; at 10 µM) 1.9% | insulin secretion stimulation [2] -0.6% | viability decrease [3] -32% | tube area decrease [4] 7.4% | GLP1 secretion stimulation [5] -0.4% | inhibition of viability [6] 5.1% | viability decrease (inhibition) [7] -14.5% | viability decrease (inhibition) [8] 7.4% | inhibition [9] 8.47% | red/green cell ratio (normalised) [10] 0.88 | z-score [12, 22] -0.122 | log fold change Tl+ flux [13] 0.0104 | log fold change Tl+ flux [14] -0.0168 | log fold change Tl+ flux [15] -0.0213 | log fold change Tl+ flux [16] 0.00368 | log fold change Tl+ flux [17] -0.00263 | log fold change Tl+ flux [18] -0.025 | log fold change Tl+ flux [19] 0.00562

COc1ccccc1OCCNCC(O)COc1cccc2[nH]c3ccccc3c12 (stereo not drawn)
1.13 and 1: normalised cell number [10, 21]
inactive: nuclear beta-catenin stimulation ([1]; at 10 µM) 10.7% | insulin secretion stimulation [2] 1.9% | viability decrease [3] 7.2% | GLP1 secretion stimulation [5] 11.2% | inhibition [9] 6.21% | red/green cell ratio (normalised) [10] 1.11 and 0.93 | z-score [12, 22] -0.281 and 0.201 and -0.32 | log fold change Tl+ flux [13] -0.0291
-0.463 and 1.15 and -0.0666: z-score [12, 23]
active: tube area decrease [4] 60.9% | inhibition of viability [6] 83.7% | viability decrease (inhibition) [7] 112% | viability decrease (inhibition) [8] 90.5% | log fold change Tl+ flux [14] 0.26 | log fold change Tl+ flux [15] -0.29 | log fold change Tl+ flux [16] 0.358 | log fold change Tl+ flux [17] 0.204 | log fold change Tl+ flux [18] -0.174 | log fold change Tl+ flux [19] 0.386
1.02 and 1.07: normalised cell number [10, 20]
2%: nuclear beta-catenin stimulation ([1]; stimulation, at 2 µM)

CCc1cc(C(N)=S)ccn1
inactive: nuclear beta-catenin stimulation ([1]; at 10 µM) 0.1% | insulin secretion stimulation [2] 1% | viability decrease [3] -19.3% | tube area decrease [4] 2.7% | GLP1 secretion stimulation [5] -4% | inhibition of viability [6] -7.9% | viability decrease (inhibition) [7] 6.3% | viability decrease (inhibition) [8] -11% | inhibition [9] 11% | red/green cell ratio (normalised) [10] 0.96 | z-score [12, 22] 0.0369 and 0.0584 | log fold change Tl+ flux [13] 0.0115 | log fold change Tl+ flux [14] 0.0016 | log fold change Tl+ flux [15] -0.0262 | log fold change Tl+ flux [16] 0.0197 | log fold change Tl+ flux [17] 0.00124 | log fold change Tl+ flux [18] 0.0202 | log fold change Tl+ flux [19] -0.00453
0.97: normalised cell number [10, 21]
1.01: normalised cell number [10, 20]
0.0377 and 0.257: z-score [12, 23]
0.5%: nuclear beta-catenin stimulation ([1]; stimulation, at 2 µM)

CCN(Cc1ccncc1)C(=O)C(CO)c1ccccc1 (stereo not drawn)
-1.9%: nuclear beta-catenin stimulation ([1]; stimulation, at 2 µM)
inactive: nuclear beta-catenin stimulation ([1]; at 10 µM) 0.5% | insulin secretion stimulation [2] 1.6% | viability decrease [3] 11.6% | tube area decrease [4] 7.1% | GLP1 secretion stimulation [5] 0.1% | inhibition of viability [6] 14.3% | viability decrease (inhibition) [7] 12% | viability decrease (inhibition) [8] 3.8% | inhibition [9] -16.3% | red/green cell ratio (normalised) [10] 1.08 | z-score [12, 22] 0.0477 and 0.409 and -0.211 | log fold change Tl+ flux [13] 0.0305 | log fold change Tl+ flux [14] -0.00694 | log fold change Tl+ flux [15] -0.0245 | log fold change Tl+ flux [16] -0.0208 | log fold change Tl+ flux [17] 0.00211 | log fold change Tl+ flux [18] -0.035 | log fold change Tl+ flux [19] 0.0151
1.16: normalised cell number [10, 21]
1.08: normalised cell number [10, 20]
0.0479 and 0.424 and 0.901: z-score [12, 23]
